Laboratory results as given in PubChem BioAssay (NCATS).
Results filed as inconclusive are left out. The source made the active and inactive calls. The call rests on the fitted dose curve; in most records, active means well fitted inhibition curve with a large enough effect; inconclusive means small, poorly fitted or top-dose-only effect; inactive means flat fitted curve, though single readings scatter.

How the values were obtained:
ICS = assay: qHTS profiling for inhibitors of Plasmodium falciparum proliferation (AID 504749);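 further: 0% = DMSO vehicle and full inhibition = artemisinin control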; conditions: P. falciparum in erythrocytes, SYBR Green DNA, 72 h; series mostly up to 28.7 µM
Method in brief: (§1)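 Each compound contacts P. falciparum-infected red blood cells for 72 h at 37 C; lysis buffer (Tris, EDTA, saponin, Triton X, SYBR Green I) is added and fluorescence measured next morning; values normalized to controls.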

JCK = assay: as above; conditions: P. falciparum in erythrocytes, SYBR Green DNA, 72 h; series mostly up to 28.7 µM
Method in brief: as §1

N140 = assay: as above; conditions: P. falciparum in erythrocytes, SYBR Green DNA, 72 h; series mostly up to 28.7 µM
Method in brief: as §1

P93_24 = assay: as above; conditions: P. falciparum in erythrocytes, SYBR Green DNA, 72 h; series mostly up to 28.7 µM
Method in brief: as §1

P94_40 = assay: as above; conditions: P. falciparum in erythrocytes, SYBR Green DNA, 72 h; series mostly up to 28.7 µM
Method in brief: as §1

PAD = assay: as above; conditions: P. falciparum in erythrocytes, SYBR Green DNA, 72 h; series mostly up to 28.7 µM
Method in brief: as §1

PC15 = assay: as above; conditions: P. falciparum in erythrocytes, SYBR Green DNA, 72 h; series mostly up to 28.7 µM
Method in brief: as §1

PC26 = assay: as above; conditions: P. falciparum in erythrocytes, SYBR Green DNA, 72 h; series mostly up to 28.7 µM
Method in brief: as §1

PC49 = assay: as above; conditions: P. falciparum in erythrocytes, SYBR Green DNA, 72 h; series mostly up to 28.7 µM
Method in brief: as §1

SC27B = assay: as above; conditions: P. falciparum in erythrocytes, SYBR Green DNA, 72 h; series mostly up to 28.7 µM
Method in brief: as §1

TAB109 = assay: as above; conditions: P. falciparum in erythrocytes, SYBR Green DNA, 72 h; series mostly up to 28.7 µM
Method in brief: as §1

TAB113 = assay: as above; conditions: P. falciparum in erythrocytes, SYBR Green DNA, 72 h; series mostly up to 28.7 µM
Method in brief: as §1

TAB165 = assay: as above; conditions: P. falciparum in erythrocytes, SYBR Green DNA, 72 h; series mostly up to 28.7 µM
Method in brief: as §1

W2 = assay: as above; conditions: P. falciparum in erythrocytes, SYBR Green DNA, 72 h; series mostly up to 28.7 µM
Method in brief: as §1

KB-3-1 = assay: Cytotoxic Profiling of Annotated Libraries Using Quantitative High-Throughput Screening (AID 1296008); conditions: Five cell lines viability, CellTiter-Glo ATP luminescence, 48-72 h; max response: stronger effect = lower value; further: on the % scale 0 is the no-effect control and ±100 the full control effect
Method in brief: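 Cells exposed to compounds for 48 or 72 hr at 37 degrees Celsius. Viability read as ATP-coupled luminescence with CellTiter-Glo after 10 min at room temperature.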
Further: nearly all actives have a fitted effect of over 60% in size.

O=C(O)Cc1nn(Cc2ccc(Br)cc2F)c(=O)c2ccccc12
inactive: Potency (ICS) | Potency (JCK) | Potency (N140) | Potency (P93_24) | Potency (P94_40) | Potency (PAD) | Potency (PC15) | Potency (PC26) | Potency (PC49) | Potency (SC27B) | Potency (TAB109) | Potency (TAB113) | Potency (TAB165) | Potency (W2) | max response (KB-3-1) 1.97%

Cc1c(Cl)cccc1Nc1ncccc1C(=O)O
inactive: Potency (ICS) | Potency (JCK) | Potency (N140) | Potency (P93_24) | Potency (P94_40) | Potency (PAD) | Potency (PC15) | Potency (PC26) | Potency (PC49) | Potency (SC27B) | Potency (TAB109) | Potency (TAB113) | Potency (TAB165) | Potency (W2) | max response (KB-3-1) 2.98%

CC12CCC(C[N+](C)(CCC[N+](C)(C)C)C1)C2(C)C (stereo not given)
inactive: Potency (ICS) | Potency (JCK) | Potency (N140) | Potency (P93_24) | Potency (P94_40) | Potency (PAD) | Potency (PC15) | Potency (PC26) | Potency (PC49) | Potency (SC27B) | Potency (TAB109) | Potency (TAB113) | Potency (TAB165) | Potency (W2) | max response (KB-3-1) -0.0096%

CC(=O)Nc1ccc(OC(C)=O)cc1
inactive: Potency (ICS) | Potency (JCK) | Potency (N140) | Potency (P93_24) | Potency (P94_40) | Potency (PAD) | Potency (PC15) | Potency (PC26) | Potency (PC49) | Potency (SC27B) | Potency (TAB109) | Potency (TAB113) | Potency (TAB165) | Potency (W2) | max response (KB-3-1) 6.1%

FC(F)OC(Cl)C(F)(F)F (stereo not given)
inactive: Potency (ICS) | Potency (JCK) | Potency (N140) | Potency (P93_24) | Potency (P94_40) | Potency (PAD) | Potency (PC15) | Potency (PC26) | Potency (PC49) | Potency (SC27B) | Potency (TAB109) | Potency (TAB113) | Potency (TAB165) | Potency (W2) | max response (KB-3-1) 0.674%

O=C(O)c1ccc(OCCn2ccnc2)cc1
inactive: Potency (ICS) | Potency (JCK) | Potency (N140) | Potency (P93_24) | Potency (P94_40) | Potency (PAD) | Potency (PC15) | Potency (PC26) | Potency (PC49) | Potency (SC27B) | Potency (TAB109) | Potency (TAB113) | Potency (TAB165) | Potency (W2) | max response (KB-3-1) 6.76%

CC(C)[C@H](N)C(=O)OCC(CO)OCn1cnc2c(=O)[nH]c(N)nc21 (stereo not given in full)
inactive: Potency (ICS) | Potency (JCK) | Potency (N140) | Potency (P93_24) | Potency (P94_40) | Potency (PAD) | Potency (PC15) | Potency (PC26) | Potency (PC49) | Potency (SC27B) | Potency (TAB109) | Potency (TAB113) | Potency (TAB165) | Potency (W2) | max response (KB-3-1) 3.14%

Nc1nc(=O)n([C@@H]2CS[C@H](CO)O2)cc1F
inactive: Potency (ICS) | Potency (JCK) | Potency (N140) | Potency (P93_24) | Potency (P94_40) | Potency (PAD) | Potency (PC15) | Potency (PC26) | Potency (PC49) | Potency (SC27B) | Potency (TAB109) | Potency (TAB113) | Potency (TAB165) | Potency (W2) | max response (KB-3-1) 6.08%

CN(C)C=Nc1c(I)cc(I)c(CCC(=O)O)c1I
inactive: Potency (ICS) | Potency (JCK) | Potency (N140) | Potency (P93_24) | Potency (P94_40) | Potency (PAD) | Potency (PC15) | Potency (PC26) | Potency (PC49) | Potency (SC27B) | Potency (TAB109) | Potency (TAB113) | Potency (TAB165) | Potency (W2) | max response (KB-3-1) 0.601%

O=C(O)/C=C/C(=O)Nc1ccc(S(=O)(=O)Nc2nccs2)cc1
inactive: Potency (ICS) | Potency (JCK) | Potency (N140) | Potency (P93_24) | Potency (P94_40) | Potency (PAD) | Potency (PC15) | Potency (PC26) | Potency (PC49) | Potency (SC27B) | Potency (TAB109) | Potency (TAB113) | Potency (TAB165) | Potency (W2) | max response (KB-3-1) -6.18%

CO
inactive: Potency (ICS) | Potency (JCK) | Potency (N140) | Potency (P93_24) | Potency (P94_40) | Potency (PAD) | Potency (PC15) | Potency (PC26) | Potency (PC49) | Potency (SC27B) | Potency (TAB109) | Potency (TAB113) | Potency (TAB165) | Potency (W2) | max response (KB-3-1) 17.7%

O=C(O)[C@H]1CN(C/C=C/P(=O)(O)O)CCN1
inactive: Potency (ICS) | Potency (JCK) | Potency (N140) | Potency (P93_24) | Potency (P94_40) | Potency (PAD) | Potency (PC15) | Potency (PC26) | Potency (PC49) | Potency (SC27B) | Potency (TAB109) | Potency (TAB113) | Potency (TAB165) | Potency (W2) | max response (KB-3-1) 9.65%

O=P(O)(O)O
inactive: Potency (ICS) | Potency (JCK) | Potency (N140) | Potency (P93_24) | Potency (P94_40) | Potency (PAD) | Potency (PC15) | Potency (PC26) | Potency (PC49) | Potency (SC27B) | Potency (TAB109) | Potency (TAB113) | Potency (TAB165) | Potency (W2) | max response (KB-3-1) 2.99%
